From PubChem BioAssay AID1053180 (Broad Institute, 2014) come the findings set out here.

Several values for one entry are separate records, joined by “and”; a condition that tells them apart may be missing. Equal values may be shown once. Among all 9,600 compounds or so, about 20 (0.2%) were called active.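 Rule for the calls: active = highest normalized replicate activity of 15 or more, or at least half the replicates reach 15 or more; inactive = neither condition met.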 The full list was thinned out, with actives kept by preference. A structure can be active in one record and inactive in another.

The nature of the experiment: activators of Pax4 gene expression, primary screen, RT-PCR, mouse alpha TC1 cells, single point (AID 1053180).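 Note: Pax4 Ct normalized to GAPDH with activation seen as lower delta delta Ct; plate controls were plate neutral control wells for no effect and Pax4 plasmid positive control for full effect.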 Particulars: Pax4 mRNA qPCR, 6 days, at 10 µM, stronger effect = higher value, 100% = Pax4 plasmid added at qPCR.
Regarding `N#C[C@@H]1N[C@@H](CO)[C@@H]1c1ccc(C#CC2CCCCC2)cc1`, the activation was 0.001% (inactive).

Take `O=C(CN1CCOCC1)N[C@@H]1CC[C@@H](CCn2cc(C3CC3)nn2)O[C@@H]1CO`: the activation was 0.0035% (inactive).

Take `CC[C@H]1C/C=C\C[C@@H](c2ccccc2)NC(=O)CCC(=O)N1`: the activation is -0.01% (inactive).

Consider `COc1ccc(CN2[C@@H]3CN(C(=O)NC(C)C)c4ccccc4[C@@H]3[C@@H]2CO)cc1`, for which the activation is -0.0005% (inactive). Under `Fc1cccc(-c2ccc(C3[C@@H]4CN(Cc5cncnc5)C[C@H]3N4)cc2)c1` (stereo not given in full) stands 0.047% (inactive) and 0.0125% (inactive).

With `O=C(C[C@@H]1C[C@@H]2c3cc(NS(=O)(=O)c4ccc(F)cc4)ccc3O[C@@H]2[C@@H](CO)O1)N1CCc2ccccc2C1`, the activation is 0.011% (inactive). Then `CN(C[C@@H]1[C@@H](c2ccccc2)[C@H](CO)N1CC1CC1)C(=O)c1ccc(F)cc1`, with -0.002% (inactive); and `COc1ccc(C(=O)N2C[C@H]3[C@@H](c4ccccc42)[C@@H](CO)N3C(=O)Cc2ccccn2)cc1`, with 0% (inactive); and `CNC[C@H]1OCc2cn(nn2)CCCC(=O)N([C@@H](C)CO)C[C@H]1C`, with 0.005% (inactive). Then `O=C(C[C@@H]1CC[C@H]2[C@@H](COC[C@H](O)CN2S(=O)(=O)c2cccc(F)c2)O1)NCc1ccncn1`, with 0.011% (inactive); and `C[C@H]1CNC(=O)[C@H](Cc2ccc(C(F)(F)F)cc2)CCn2nncc2COC1`, with 2.47% (inactive). Take `C[C@@H]1CN([C@H](C)CO)C(=O)CCCn2nncc2CO[C@@H]1CN(C)Cc1ccccc1C(=O)O`: the activation was -0.0005% (inactive). Then `Cc1noc(C)c1S(=O)(=O)Nc1ccc2c(c1)C(=O)N([C@H](C)CO)C[C@H](C)[C@H](CN(C)Cc1ccc(C(=O)O)cc1)OCCCC[C@H](C)O2`, with -0.0005% (inactive); and `O=C(C[C@H]1CC[C@@H]2[C@H](COC[C@H](O)CN2Cc2ccc3c(c2)OCO3)O1)N1CCCCC1`, with 0.002% (inactive). With `C/C=C/c1ccc([C@@H]2[C@@H](CO)N3C(=O)CN(Cc4ccc(F)cc4)C[C@@H]23)cc1`, the activation was 0.0005% (inactive). Then `O=C(NC1CCCC1)[C@@H]1[C@@H](CO)[C@@H]2Cn3c(ccc(C4=CCCCC4)c3=O)[C@H]1N2CC1CC1`, with 0% (inactive); and `COCC#Cc1ccc([C@H]2[C@@H](CO)N3CCCCN(C(=O)NC4CCCC4)C[C@H]23)cc1`, with 0.001% (inactive); and `CCS(=O)(=O)Nc1ccc2c(c1)C(=O)N(C)[C@H]1CC[C@H](CC(=O)NCCCN3CCOCC3)O[C@H]1CO2`, with 0% (inactive). Then `C/C=C/c1ccc([C@H]2[C@@H](CO)N3C(=O)CN(Cc4ccc(F)cc4)C[C@H]23)cc1`, with 0% (inactive); and `CN1C(=O)c2cc(NC(=O)c3cnccn3)ccc2OC[C@@H]2O[C@H](CC(=O)NCC3CCCCC3)CC[C@@H]21`, with 0.05% (inactive).

With `COCC(=O)N1[C@@H](C#N)[C@@H](c2ccccc2C2=CCCC2)[C@@H]1CO`, the activation was 0.01% (inactive). Turning to `CO[C@H](CN(C)Cc1cc(F)ccc1F)[C@@H](C)CN(C(=O)Nc1ccc(C(F)(F)F)cc1)[C@H](C)CO`, the activation is 0.0245% (inactive). Then `O=C1CNC[C@@H]2[C@H](c3ccc(-c4ccccc4F)cc3)[C@@H](CO)N12`, with 0% (inactive). Under `C[C@@H]1CNC(=O)[C@H](Cc2ccc(C(F)(F)F)cc2)CCn2nncc2COC1` stands 0.259% (inactive); under `O=C(O)[C@H]1[C@H](CO)[C@H]2Cn3c(ccc(-c4cccc(F)c4)c3=O)[C@H]2N1C(=O)c1ccccn1`, 0.0005% (inactive). Then `C[C@H]1CN([C@@H](C)CO)C(=O)Cc2cc(NS(=O)(=O)c3ccc(Cl)cc3)ccc2O[C@H]1CN(C)C(=O)Nc1ccc(C(F)(F)F)cc1`, with -0.003% (inactive); and `Cc1ccc(S(=O)(=O)N2C[C@H]3[C@@H](c4ccccc42)[C@@H](CO)N3Cc2cccnc2)cc1`, with 0.002% (inactive).

Take `Fc1cccc(CN2C[C@@H]3N[C@H](C2)C3c2ccc(/C=C/c3ccccc3)cc2)c1` (stereo not given in full): the activation was 3.54% (inactive) and 8.86% (active). Under `C[C@H](CO)N1C[C@H](C)[C@H](CN(C)Cc2ccc3c(c2)OCO3)Oc2ccc(NS(=O)(=O)c3cn(C)cn3)cc2CC1=O` stands 0.004% (inactive). Under `COc1cc(CN2C[C@@H]3N[C@H](C2)C3c2ccc(-c3ccc(C#N)cc3)cc2)cc(OC)c1` (stereo not given in full) stands 3.96% (inactive) and 9.29% (active); under `C/C=C/c1ccc(C2[C@H]3CNC[C@@H]2N3C(=O)Nc2ccc(C(F)(F)F)cc2)cc1` (stereo not given in full), 0.016% (inactive) and 0.0105% (inactive); under `Fc1ccccc1-c1ccc(C2[C@@H]3CN(Cc4ccccn4)C[C@H]2N3)cc1` (stereo not given in full), 0.412% (inactive) and 0.0165% (inactive). As to `CO[C@@H]1CN(C)C(=O)c2ccc(NC(=O)Nc3cc(F)ccc3F)cc2OC[C@H](C)N(C(=O)c2ccccn2)C[C@@H]1C`, the activation was 0.0015% (inactive). Then `COc1ccc(NC(=O)N[C@H]2CC[C@@H](CCNC(=O)CN3CCOCC3)O[C@H]2CO)cc1`, with 0.002% (inactive); and `COc1cccc(-c2cccc(-c3nc(C(=O)Nc4ccc(-c5ccccc5)cc4)cc4c3[C@@H](CCO)N(S(=O)C(C)(C)C)C4)c2)c1` (stereo not given in full), with 42.4% (active). On to `CCS(=O)(=O)Nc1ccc2c(c1)C(=O)N(C)C[C@H](OC)[C@@H](C)CN(C(=O)c1ccc3c(c1)OCO3)[C@@H](C)CO2`, for which the activation is 0% (inactive). Then `CCC(=O)N1CC2(C1)CN(C(=O)c1cnccn1)[C@@H](CO)c1c2c2ccc(OC)cc2n1C`, with 0.0005% (inactive). Then `CCS(=O)(=O)Nc1ccc2c(c1)C(=O)N(C)[C@@H]1CC[C@H](CC(=O)NC3CCCCC3)O[C@@H]1CO2`, with 0% (inactive); and `C/C=C/c1ccc([C@@H]2[C@H](CO)N(C(C)=O)[C@H]2CNC(=O)c2ccccc2)cc1`, with 0.0015% (inactive). Under `CN(C)C(=O)c1cccc(-c2ccc(C3[C@@H]4CN(Cc5cocn5)C[C@H]3N4)cc2)c1` (stereo not given in full) stands 0.001% (inactive).
